An excerpt weighted towards active compounds, which were near 7.4% of everything screened.
ELG1 genotoxic: inducers of genotoxicity in HEK293T ELG1-luciferase cells; 1.3% of 330,000 active; Potency, µM (highest dose often 46 µM), for inactives: top-dose activity change, positive = activation, hits mostly activators; HEK293T ELG1-luciferase reporter, luminescence, 16 h; AID 504466; also: % of control where 0% means no effect; nearly all actives have a fitted effect of over 60% in size
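HEK293T cells expressing luciferase-tagged ELG1 were exposed to compound or DMSO vehicle for 16 hr at 37 °C and 5% CO2. Luciferase activity was then measured with ONE-Glo after 30 min at room temperature.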
SMN2 splice enh: SMN2 splice variant enhancement; Potency, µM (doses to about 46.1 µM), inactives show top-dose activity change, positive = activation, most hits filed as activators; HEK293 SMN2-luciferase splicing reporter, luminescence, 30-36 h; 2.8% of 210,000 active; AID 1458; also: % of control where 0% means no effect; nearly all actives have a fitted effect of over 55% in size
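qHTS luciferase splicing reporter: luminescence rises when SMN2 exon 7 is included in transfected HEK293 cells. Compound exposure lasted 30-36 h at 37C, with 4.5 mM final sodium butyrate as control, followed by a ONE-Glo read.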
FLuc counter: inhibits or activates purified firefly luciferase, miR-21 counter-screen. 6.9% of 360,000 active. AID 588342. purified FLuc, Km substrates, luminescence inhibition. Potency, µM (top dose mostly 57.5 µM), for the others: top-dose activity change, negative = inhibition, most hits filed as inhibitors. P08659;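 also: plate controls were vehicle for no effect and reference inhibitor for full effect; nearly all actives have a fitted effect of over 55% in size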
Target sequence (P08659 whole entry, looked up): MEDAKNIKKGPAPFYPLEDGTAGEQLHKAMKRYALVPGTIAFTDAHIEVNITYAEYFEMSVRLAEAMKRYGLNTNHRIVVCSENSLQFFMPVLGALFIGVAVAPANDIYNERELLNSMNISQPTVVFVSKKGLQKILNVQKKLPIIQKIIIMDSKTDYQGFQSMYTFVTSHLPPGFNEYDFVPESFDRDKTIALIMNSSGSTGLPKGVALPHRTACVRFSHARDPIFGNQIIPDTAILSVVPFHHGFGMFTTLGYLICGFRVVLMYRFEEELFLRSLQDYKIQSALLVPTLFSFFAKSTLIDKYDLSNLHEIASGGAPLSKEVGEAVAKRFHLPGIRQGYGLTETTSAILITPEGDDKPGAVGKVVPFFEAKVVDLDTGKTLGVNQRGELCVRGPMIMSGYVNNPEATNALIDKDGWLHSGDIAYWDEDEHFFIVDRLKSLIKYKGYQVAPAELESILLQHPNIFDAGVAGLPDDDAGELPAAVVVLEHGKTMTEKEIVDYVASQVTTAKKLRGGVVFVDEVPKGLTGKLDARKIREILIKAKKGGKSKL
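Purified P. pyralis luciferase, 10 nM final, with Km-level 10 uM D-luciferin and 10 uM ATP in 50 mM Tris acetate pH 7.5, 10 mM Mg acetate, 0.01% Tween-20, 0.05% BSA; 6-point qHTS titration about 60 µM downward; luminescence read.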
NPC1 prom act: activators of NPC1 promoter; AID 485313; 2.4% of 320,000 active; Huh7 NPC1 promoter luciferase reporter, 24 h; Potency, µM (highest dose often 9.22 µM), inactives show at the top dose activation, actives largely listed as activators; also: % of control where 0% means no effect; nearly all actives have a fitted effect of over 60% in size
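Huh7 cells stably carrying NPC1 promoter–luciferase, plated in Opti-MEM with 10% FBS for 2 h, were exposed to compound in DMSO for 24 h at 37 °C; luciferase reagent was added for 10 min and luminescence read.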
Rab9 prom act: activators of Rab9 promoter. Huh7 Rab9 promoter-luciferase reporter, luminescence, 24 h. 2.8% of 320,000 active. Potency, µM (highest dose often 9.22 µM), without a hit: at the top dose activation, negative = inhibition, actives largely listed as activators; also: % of control where 0% means no effect; nearly all actives have a fitted effect of over 60% in size
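Steps: seed 1500 Huh7 Rab9-luc cells per well, rest 2 h at 37 °C; add compound in DMSO; incubate 24 h; add luciferase reagent, 10 min ambient; read luminescence.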
Active calls of the source: *; ? = inconclusive; / = not tested or not shown; [ ] = another dose, or the depositor's remark. Calls follow the shape of the dose curve; as a rule, active = well fitted curve in the direction sought with a large enough effect; inconclusive = small, poorly fitted or top-dose-only effect, or another doubt; inactive = no such curve, though single readings can be large; an effect the other way counts as inactive or inconclusive. Potency is read from the fitted curve at half-maximal effect.

SMILES	ELG1 genotoxic	SMN2 splice enh	FLuc counter	NPC1 prom act	Rab9 prom act
Cc1ccc2nc(NC(=O)C3CC3C)sc2c1 (centres undefined)	13.4%	/	5.36µM*	1.12µM*	?
O=c1oc(-c2ccccc2[N+](=O)[O-])nc2ccccc12	-3.7%	33.2%	4.2%	-0.2%	-0.7%
CCC1(C)OC(=O)NN(c2ccc(C)cc2)C1(C)O (centres undefined)	-0.1%	/	1.5%	2.5%	-0.1%
Cc1ccc(NC(=O)Cn2c(/C=C/c3ccccc3)nc3ccccc32)cc1C	?	17.6%	?	1.5%	1.5%
CCCCc1ccc(Nc2ncnc3nc[nH]c23)cc1	8.2µM*	5.0%	10.7µM*	?	?
Cc1ccc(CNC(=O)C(CC(C)C)NS(=O)(=O)c2ccc3c(c2)oc(=O)n3C)cc1 (centres undefined)	/	-9.6%	-2.2%	/	/
O=C(Nc1nnc(S(=O)(=O)N2CCCCCC2)s1)c1ccccc1	12.1%	/	6.75µM*	?	3.98µM*
C=CCn1c(CNc2ccc(C)cc2)nnc1SCC(=O)N/N=C/c1ccc(O)cc1	-5.7%	-9.3%	-11.3%	?	5.5%
Cc1ccc(-c2ccc(/C=C/C(=O)c3ccccc3)o2)cc1	1.5%	13.6%	?	-0.7%	2.9%
CC(C)n1c(CN(C)c2ccccc2)nc2ccccc21	-7.1%	/	-9.7%	-5.2%	-2.5%
Cc1ccc(C(=O)Nc2sc3c(c2C(=O)O)CCCCC3)o1	2.3%	12.6µM*	2.69µM*	3.55µM*	3.55µM*
Nc1cc(=O)[nH]c(=O)n1CCc1ccccc1	0.8%	/	-9.8%	-0.4%	1.4%
O=C(Nc1ccccc1N1CCCC1)c1ccc([N+](=O)[O-])o1	-8.2%	/	3.4%	-3.6%	5.7%
O=C(/C=C\c1ccc2c(c1)OCO2)NC1CC(=O)N(c2cccc(F)c2)C1 (centres undefined)	/	/	-1.5%	/	/
COc1cccc(/C=N/NC(=O)c2cnccn2)c1O	15.2%	/	15.1µM*	-22.6%	-23.3%
Cc1cc2ccccn2c1C(=O)Nc1ccccc1	?	?	10.7µM*	27.5%	?
Cc1cccc(/C=N/N2CCN(c3ccccc3)CC2)c1	?	17.8µM*	7.57µM*	?	?
Cc1ccccc1CN1CCN(C2CCC2)CC1CCO (centres undefined)	0.6%	/	5.1%	-0.6%	-1.2%
Cc1nn(C)cc1C(=O)Nc1ccc2c(c1)OCCO2	?	/	12µM*	4.47µM*	3.16µM*
CC(C)c1ccccc1NC(=O)Cn1c(/C=C/c2ccccc2)nc2ccccc21	?	/	21.3µM*	-2.7%	9.8%
C/C(CC(=O)N1CCN(C=O)CC1)=N\NC(=O)c1ccc([N+](=O)[O-])cc1	6.2%	/	?	-0.2%	-6.2%
O=C(Nc1ccc2oc(-c3ccncc3)nc2c1)c1ccco1	-5.9%	/	?	19.8%	29.9%
COC(=O)c1ccc(COc2ccc(/C=N/N3CCN(C)CC3)cc2)cc1	?	5.62µM*	23.9µM*	?	1.12µM*
O=C(O)COc1ccc(Br)cc1/C=N\Nc1ccccn1	0.1%	/	?	0.5%	6.1%
Cn1ccnc1-c1ccc(-c2nccn2C)cc1	-12.4%	/	2.8%	-0.8%	10.2%
SMILES	ELG1 genotoxic	SMN2 splice enh	FLuc counter	NPC1 prom act	Rab9 prom act
CCc1ccc(NC(=O)CN2CCc3ccccc3C2)cc1	?	-15.5%	23.9µM*	5.7%	11.8%
COc1cccc(NC(=O)Cn2nnc(C(=O)Nc3ccccc3)c2N)c1	-0.4%	-6.0%	?	0.6%	-5.6%
C(=N\n1cnnc1)/c1ccc(OCc2ccccc2)cc1	?	-26.2%	?	-0.2%	7.6%
O=C(Nc1cccc([N+](=O)[O-])c1)c1ccc(CN2CCOCC2)cc1	7.2%	/	16.9µM*	21.5%	24.4%
O=C(OCC(=O)N1CCN(C(=O)c2ccco2)CC1)c1ccccc1OCc1ccccc1	-0.3%	-7.3%	-2.9%	1.8%	-3.7%
COc1cc(OC)cc(-c2cc3ncccc3cn2)c1	10.3%	/	?	14.4%	-1.1%
O=C(CSc1nnc(NC(=O)c2ccco2)s1)Nc1ccccc1Br	5.3%	/	-13.2%	3.3%	-0.6%
Cc1cnc(NC(=O)COc2cccc3c2OC(C)(C)C3)s1	-3.4%	20µM*	-4.2%	-2.5%	-0.5%
COc1ccc(/C=C/C(=O)OCC(=O)Nc2cc(S(=O)(=O)N(C)C)ccc2Cl)cc1	3.0%	3.2%	12µM*	-5.7%	-0.7%
COc1cc(C(O)c2nc3ccccc3s2)cc(OC)c1OC (centres undefined)	2.0%	/	-1.1%	-28.5%	-22.8%
COc1cccc(CC(=O)Nc2ccc3c(c2)CCC3)c1	8.6%	/	?	0.5%	6.6%
Cc1ccc(OCC(=O)N2CCCCCC2)c(C)c1	?	7.08µM*	-21.6%	19.0%	13.5%
Cc1ccccc1-c1nc(-c2ccccn2)no1	?	1.12µM*	0.477µM*	?	0.447µM*
Cc1ccccc1C(=O)Nc1cccc(NC(=O)c2ccccc2[N+](=O)[O-])c1	3.2%	/	?	-3.2%	10.5%
CC(C)CCNC(=O)CN1C(=O)CSc2ccc(S(=O)(=O)N3CCCCC3)cc21	/	/	-5.5%	/	/
O=C(COC(=O)C12CC3CC(CC(C3)C1)C2)Nc1ccccc1F	4.7%	-6.1%	10.7µM*	-0.1%	1.9%
O=C(Nc1ccc(S(=O)(=O)N2CCOCC2)cc1)c1ccco1	3.2%	-7.7%	5.0%	-2.8%	-6.9%
CCc1ccccc1NC(=O)CN(C)C(=O)CSc1nc2cc(Cl)ccc2s1	-1.4%	-9.4%	-0.2%	0.6%	1.0%
COc1ccc(N2CCN(C(CNS(=O)(=O)c3ccc(OC)c(C)c3)c3ccco3)CC2)cc1 (centres undefined)	/	/	-7.3%	/	/
Cc1sc(=NC(=O)c2ccco2)n(C)c1-c1ccc(Cl)cc1	11.0%	24.3%	5.36µM*	2.51µM*	2.82µM*
O=C(Cn1c2ncccc2c(=O)n1-c1ccccc1)NCc1ccccc1Cl	/	/	-2.0%	/	/
CCC1CCCCN1C(=O)COC(=O)CN(C)S(=O)(=O)c1ccc(NC(C)=O)cc1 (centres undefined)	-1.3%	/	4.4%	-3.6%	-7.2%
Cc1cccc(NC(=O)CCC(=O)N/N=C/c2ccco2)c1	0.5%	-4.6%[1.84 µM]	0.7%	-2.0%	-0.3%
COc1cccc(NC(=O)CSc2nc3ccccc3nc2N2CCOCC2)c1	-4.6%	3.98µM*	-14.7%	-4.5%	7.2%
CCOc1ccc(-c2ccc(/C=C3/C(=N)N4C=CSC4=NC3=O)o2)c([N+](=O)[O-])c1	?	-8.7%	2.4%	-0.5%	-5.6%
